Laboratory results published in PubChem BioAssay.
Activity calls are given as the source filed them.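 Rule for the calls, unless noted: active = compounds that lower viability of the colon cancer cells in the luminescence readout, with no numeric limit stated; inactive = the rest.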 Residues, ends and D or L forms follow the SMILES beside them.

Tests used:
[1] = stimulators of nuclear beta-catenin in C2C12, primary screen, imaging, WNT3A-conditioned medium, mouse C2C12, NPC library (AID 1117326; in the data active = nuclear beta-catenin stimulation mostly above about 4.2%, no sharp cut-off; inactive = mostly below about 10%; note: reference of the scale not given here); details: stronger effect = higher value
[2] = stimulators of insulin release from INS-1E, primary screen, cell-based, 5 mM glucose, NPC library (AID 1117329;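 active = compound raises insulin release from rat beta cells at 5 mM glucose, no numeric limit stated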; note: reference of the scale not given here); details: rat INS-1E insulin secretion, at 10 µM, stronger effect = higher value
[3] = growth inhibition of GSK3B-pretreated HCT116 cells – cell-based, CellTiter-Glo, 0.2 to 20 µM (AID 1117336;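 active = compounds lowering colon cancer cell viability after pretreatment blocking the GSK3B kinase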); details: HCT116 viability after GSK3B inhibitor, at 20 µM, stronger effect = higher value
[4] = inhibition of endothelial tube formation, primary screen, imaging, VEGF stimulated, CD31 staining, tube area, NPC library (AID 1117340;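 active = compound that reduces growth-factor-driven endothelial tube area in a mixed cell culture, no cutoff stated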); details: VEGF-stimulated ADSC/ECFC co-culture, at 10 µM, stronger effect = higher value
[5] = glucagon-like peptide 1 release enhancers, primary assay, NCI-H716 cell line, NPC library (AID 1117341;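 active = compound raises GLP1 secretion from the human gut endocrine cells, with no numeric limit stated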; note: reference of the scale not given here); details: NCI-H716 cells, at 10 µM, stronger effect = higher value
[6] = HCT116 colon cancer cell growth inhibition, primary screen, CellTiter-Glo luminescence, NPC library (AID 1117342;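 active = compounds that lower survival of HCT116 colon cancer cells in the luminescence readout, no numeric limit stated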); details: at 20 µM (top of the series)
[7] = CellTiter-Glo luminescent readout of SW480 viability loss, NPC library primary (AID 1117343); details: CellTiter-Glo luminescence; at 20 µM (top of the series)
[8] = decreased DLD-1 cellular survival, CellTiter-Glo luminescent readout, NPC compound collection, primary HTS (AID 1117346;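 active = compounds that lower survival of DLD-1 colon cancer cells in the luminescence readout, no cutoff given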); details: DLD-1 viability, CellTiter-Glo luminescence; at 20 µM (top of the series)

Row | Compound | nuclear beta-catenin stimulation ([1]; at 10 µM) | nuclear beta-catenin stimulation ([1]; stimulation, at 2 µM) | insulin secretion stimulation [2] | viability decrease [3] | tube area decrease [4] | GLP1 secretion stimulation [5] | inhibition of viability [6] | viability decrease (inhibition) [7] | viability decrease (inhibition) [8]
1 | Cn1c(O)c(N=NC(N)=S)c2ccccc21 | 2.5% (inactive) | 3.1% | 2% (inactive) | 13.8% (inactive) | 28.1% (inactive) | -3.5% (inactive) | 39.9% (inactive) | 30.4% (inactive) | 12.2% (inactive)
2 | CC(C)(C)c1nnc(NS(=O)(=O)c2ccc(N)cc2)s1 | 0.1% (inactive) | -1.2% | 3.45% (inactive) | 7.2% (inactive) | -5.2% (inactive) | 0.7% (inactive) | -2.9% (inactive) | 54.4% (active) | -5.4% (inactive)
3 | O=C(OCc1ccccc1)c1ccc(O)cc1 | 4.1% (inactive) | -0.1% | 0.1% (inactive) | -24.5% (inactive) | -8.2% (inactive) | 0.1% (inactive) | 16.1% (inactive) | 12.9% (inactive) | 14.4% (inactive)
4 | OC1(c2ccccc2)CCNCC1 | 0.2% (inactive) | 0.6% | -0.5% (inactive) | 6% (inactive) | -1% (inactive) | 6.9% (inactive) | 12.8% (inactive) | 5.3% (inactive) | 11.1% (inactive)
5 | CCCCCCCCCCCCCCCC[n+]1ccccc1 | -2.9% (inactive) | 5.4% | 46% (active) | 56% (active) | 104% (active) | 72.8% (active) | 112% (active) | 112% (active) | 60.9% (active)
6 | CN(C)[C@@H]1C(=O)C(C(=O)NCN2CCCC2)=C(O)[C@@]2(O)C(=O)C3=C(O)c4c(O)cccc4[C@@](C)(O)C3C[C@@H]12 (some centres not stated) | 3.5% (inactive) | 3.1% | 2.3% (inactive) | -20.7% (inactive) | -7.9% (inactive) | 25.3% (active) | 3.4% (inactive) | -73.8% (inactive) | 2.6% (inactive)
7 | O=S1(=O)OC(c2ccc(O)cc2)(c2ccc(O)cc2)c2ccccc21 | 0.1% (inactive) | -1.3% | 0.55% (inactive) | 12.4% (inactive) | 2.5% (inactive) | -0.4% (inactive) | 38.7% (inactive) | -9.3% (inactive) | 42.9% (inactive)
8 | CCCCCCCCCCCCCCCCCCN(C)C | -0.6% (inactive) | -1.1% | 0.9% (inactive) | 1.2% (inactive) | -8% (inactive) | -0.1% (inactive) | 43.3% (inactive) | -27.7% (inactive) | -0.1% (inactive)
9 | COc1ccc(/C=C/C(=O)c2ccc(OC)cc2OC)cc1 | 7.4% (inactive) | -0.5% | 2.6% (inactive) | 77.7% (active) | 54.9% (active) | -6.1% (inactive) | 58.1% (active) | 94.5% (active) | 81.6% (active)
10 | COC(=O)c1cc(S(C)(=O)=O)ccc1OC | 1% (inactive) | 3.6% | 2% (inactive) | -2.3% (inactive) | -4.1% (inactive) | -1.3% (inactive) | 6.4% (inactive) | -3.4% (inactive) | -1.9% (inactive)
11 | COc1ccc(CCC(C)=O)cc1 | 0.1% (inactive) | 2.7% | 0.3% (inactive) | -3.4% (inactive) | -21% (inactive) | -3.2% (inactive) | -0.8% (inactive) | -0.7% (inactive) | -19.4% (inactive)
12 | O=C(O)Cn1c(=O)n(Cc2ccc(Br)cc2F)c(=O)c2ccc(Cl)cc21 | 1.1% (inactive) | -0.9% | 2.4% (inactive) | 4.6% (inactive) | 21.7% (inactive) | -1.6% (inactive) | 5% (inactive) | -2.1% (inactive) | -18.7% (inactive)
13 | CC(C)c1cc2c(cc1S(=O)(=O)O)[C@@]1(C)CCC[C@@](C)(C(=O)O)[C@@H]1CC2 | -1% (inactive) | -3.3% | 1.4% (inactive) | 3.3% (inactive) | -20.8% (inactive) | -1.8% (inactive) | 5.2% (inactive) | -5.2% (inactive) | 11.9% (inactive)
14 | CC(=O)N[C@@H](CO)C(=O)N[C@@H](CC(=O)O)C(=O)N[C@@H](CCCCN)C(=O)N1CCC[C@H]1C(=O)O (Ac-SDKP-OH) | 0.3% (inactive) | 0.6% | 1.8% (inactive) | -7.1% (inactive) | -14.3% (inactive) | -1.6% (inactive) | -0.1% (inactive) | -6% (inactive) | 7% (inactive)
15 | Cc1ccc(C(C)C)c(O)c1 | 0.6% (inactive) | 0.8% | -3.2% (inactive) | -0.65% (inactive) | 15.5% (inactive) | -0.9% (inactive) | -2.9% (inactive) | 74.8% (active) | 1.9% (inactive)
16 | Clc1ccc2c(c1)Nc1ccccc1S2 | 0.9% (inactive) | -2.3% | 4.2% (inactive) | 55.6% (active) | 26.5% (inactive) | -3.1% (inactive) | 32.4% (inactive) | 31.8% (inactive) | 17.5% (inactive)
17 | COc1ccc2cc1Oc1cc3c(cc1OC)CC[N+](C)(C)[C@H]3Cc1ccc(cc1)Oc1c(OC)c(OC)cc3c1[C@@H](C2)[N+](C)(C)CC3 | 0.3% (inactive) | -0.1% | 0.65% (inactive) | 13.2% (inactive) | 3.3% (inactive) | 2.3% (inactive) | 7.8% (inactive) | 14% (inactive) | 6.2% (inactive)
18 | CN1CC(O)c2cc(N=NC(N)=O)c(O)cc21 (configuration not stated) | 1.3% (inactive) | 1.3% | -1.7% (inactive) | 2% (inactive) | -33% (inactive) | 2.9% (inactive) | -4.6% (inactive) | 4.9% (inactive) | 2.4% (inactive)
19 | CC12CCC(C[N+](C)(CCC[N+](C)(C)C)C1)C2(C)C (configuration not stated) | -0.5% (inactive) | 0% | -2.5% (inactive) | -7.9% (inactive) | -11.3% (inactive) | -3.2% (inactive) | -7.3% (inactive) | 7.3% (inactive) | -4% (inactive)
20 | c1ccc(-c2nc[nH]c2-c2ccccc2)cc1 | 0.2% (inactive) | 2.7% | -1.3% (inactive) | -7.1% (inactive) | 12.1% (inactive) | 3.1% (inactive) | -17.5% (inactive) | 55% (active) | -0.05% (inactive)
21 | COc1cc(NS(=O)(=O)c2ccc(N)cc2)nc(C)n1 | 1.1% (inactive) | 10.1% | 2.8% (inactive) | -0.6% (inactive) | -13% (inactive) | 1% (inactive) | -4.3% (inactive) | -9% (inactive) | 6.1% (inactive)
22 | Cc1ccccc1N1CCN(CCc2nnc3n2CCCC3)CC1 | -0.3% (inactive) | 0% | 0.9% (inactive) | 25.8% (inactive) | -13.2% (inactive) | 0.9% (inactive) | 6.7% (inactive) | 4.9% (inactive) | 7.3% (inactive)
23 | Cc1ccc(C(=O)Oc2ccc(C(O)CNC(C)(C)C)cc2OC(=O)c2ccc(C)cc2)cc1 (configuration not stated) | 31.3% (inactive) | 1.1% | 4.5% (inactive) | 79.2% (active) | 107% (active) | -1.5% (inactive) | 75.9% (active) | 137% (active) | 102% (active)
24 | CCC(=C(CC)c1ccc(OP(=O)(O)O)cc1)c1ccc(OP(=O)(O)O)cc1 | -1.3% (inactive) | 1.7% | -1.8% (inactive) | -26.4% (inactive) | 3.7% (inactive) | -1.8% (inactive) | -0.4% (inactive) | -2.6% (inactive) | 10.2% (inactive)
25 | CCCCCCCCCCCCCCCCCC(=O)OCC(O)CO (configuration not stated) | -0.4% (inactive) | 1.7% | 2.1% (inactive) | 1% (inactive) | -4.1% (inactive) | -0.3% (inactive) | 2.77% (inactive) | -13.8% (inactive) | -7.2% (inactive)
26 | O=C(O)Cc1ccccc1Oc1ccc(Cl)cc1Cl | 0.5% (inactive) | 0.7% | 1.5% (inactive) | -7.6% (inactive) | 3.2% (inactive) | 1% (inactive) | -0.8% (inactive) | -5% (inactive) | 5.9% (inactive)
27 | CN(C)C(=S)SC(=S)N(C)C | 31.6% (inactive) | 11.3% | -0.3% (inactive) | -6.55% (inactive) | -36.6% (inactive) | 4.1% (inactive) | 11.5% (inactive) | 35.3% (inactive) | 0.2% (inactive)
28 | Nc1ncnc2c1ncn2CCOCP(=O)(O)O | -0.6% (inactive) | 0.1% | -2% (inactive) | -1.45% (inactive) | 11.2% (inactive) | 4% (inactive) | -1.5% (inactive) | 27.9% (inactive) | 6.8% (inactive)
